Measurements from PubChem BioAssay (NCI).
Where “and” joins values, the source holds several entries; their conditions need not be identical. Equal entries are not always repeated. This is part of a sample that, as a whole, favours compounds with a hit. Of some 79,000 tested, about 15% had one in any assay. Rule as the data show it: active = growth inhibition above about 70%; inactive = the rest.

Columns and labels:
[1] = NCI Yeast Anticancer Drug Screen. Data for the rad50 strain (AID 155);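 also: 0% = growth of vehicle-only cultures of the same strain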; settings: S. cerevisiae rad50 strain growth inhibition, hits give high values; at 50.0 µM unless noted
Procedure, shortened: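 Readout: growth inhibition relative to vehicle-treated cultures. Compound exposure was carried out in a genetically defined yeast strain deficient in DNA damage repair.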

[2] = NCI Yeast Anticancer Drug Screen. Data for the mec2-1 strain (AID 157); settings: S. cerevisiae mec2-1 strain, hits give high values; at 50.0 µM unless noted
Procedure, shortened: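 Using mec2-1 yeast: add compound, measure growth, express inhibition versus vehicle-treated cultures.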

[3] = NCI Yeast Anticancer Drug Screen. Data for the sgs1 mgt1 strain (AID 161);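 also: 0% = growth of cultures given vehicle only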; settings: S. cerevisiae sgs1 mgt1 strain, hits give high values; at 50.0 µM unless noted
Procedure, shortened: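 Percent growth inhibition was derived by comparing compound-exposed mutant yeast with vehicle-exposed cultures. The strain carries alterations in DNA damage repair.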

[4] = NCI Yeast Anticancer Drug Screen. Data for the cln2 rad14 strain (AID 165);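 also: 0% = growth equal to vehicle treated cultures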; settings: S. cerevisiae cln2 rad14 strain, hits give high values; at 50.0 µM unless noted
Procedure, shortened: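 Yeast strain cln2 rad14, bearing defects in cell cycle control and DNA repair, serves as the test system; values reflect growth inhibition compared with vehicle.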

[5] = NCI Yeast Anticancer Drug Screen. Data for the bub3 strain (AID 167); settings: S. cerevisiae bub3 mutant strain, hits give high values; at 50.0 µM unless noted
Procedure, shortened: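 Readout: yeast growth inhibition, expressed relative to vehicle-only wells. The test organism is a mutant strain from a panel with lesions in DNA repair or checkpoint genes.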

[6] = NCI Yeast Anticancer Drug Screen. Data for the mlh1 rad18 strain (AID 175); settings: S. cerevisiae mlh1 rad18 strain growth inhibition, hits give high values; at 50.0 µM unless noted
Procedure, shortened: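 Steps: expose repair-defective yeast to compound; measure growth; express inhibition against vehicle-treated controls.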

Measured: growth inhibition

N#CCc1cccc(Cl)c1Cl (tested in a mixture with another compound)
inactive: [1] 6.8% | [2] -15.3% | [3] 3.55% | [4] -22.4% | [5] 14.4% | [6] -7.55%

O=C(O)CN(CCO)CCN(CC(=O)O)CC(=O)O.[Fe+2]
inactive: [1] 6% | [2] -32% | [3] -18.5% | [4] 18.6% | [5] -14.5% | [6] 2.25%

O=C1c2ccccc2C(=O)N1c1ccc(Cc2ccc(N3C(=O)c4ccccc4C3=O)cc2)cc1
inactive: [1] -11.7% | [2] 10.1% | [3] -2.6% | [4] 42.9% | [5] -0.2% | [6] 14.7%

Cc1cccc(C(=O)NNC(=O)C(=O)NNC(=O)c2cccc(C)c2)c1
inactive: [1] 3.6% | [2] 43.6% | [3] -3.1% | [4] -0.05% | [5] 24.6% | [6] 26.9%

NC1CC(=O)c2ccccc21 (stereo not drawn)
inactive: [1] 15.2% | [2] 4.8% | [3] -5% | [4] 8.95% | [5] 2.75% | [6] -37.6%

Cc1ccc(/C=N/NC(N)=S)nn1
inactive: [1] 3.45% | [2] 2.25% | [3] -8.15% | [4] -67.4% | [5] 2.45% | [6] 5.4%

Cn1c2ccc(Cl)cc2c2ccc3c(c21)C(=O)C=CC3=O
inactive: [1] -21.9% | [2] -33% | [3] -18.3% | [4] 14.2% | [5] -25.2% | [6] -8.05%

O=S(=O)([O-])[O-].O=c1[nH]cnc2[nH]ncc12.O=c1[nH]cnc2[nH]ncc12.[Zn+2]
inactive: [1] -26.2% | [2] 4.15% | [3] -15.9% | [4] 3.65% | [5] -20.8% | [6] -17.6%

OC1(C2NCCc3ccccc32)CCN(CCc2ccccc2)CC1 (stereo not drawn)
inactive: [1] 21.8% | [2] 10.7% | [3] 25.5% | [4] 20.2% | [5] 2.95% | [6] 8.9%

Oc1cc2c(cc1-c1cc3c(cc1O)OCO3)OCO2
inactive: [1] -21.1% | [2] -15.3% | [3] -5.15% | [4] -41% | [5] -3.2% | [6] 0.55%

Cc1cc2nc3c(=O)[nH]c(=O)nc-3n(C/C=N/NC(N)=S)c2cc1C
inactive: [1] 5.75% | [2] -7.65% | [3] -5.05% | [4] -45.1% | [5] -12.8% | [6] -2.7%

c1ccc(Cc2cncc(Cc3ccccc3)c2)cc1
inactive: [1] -22.5% | [2] 1.95% | [3] 6.85% | [4] -58.6% | [5] 55.5% | [6] 9.1%

CN(C)CCNC(=O)Cn1ccc(=O)c2ccc([N+](=O)[O-])cc21
inactive: [1] 11.9% | [2] 6.55% | [3] 20.6% | [4] 20.8% | [5] -5.85% | [6] -39.5%

Cc1ccc(S(=O)(=O)n2cc(C#N)c(C#N)c2)cc1
inactive: [1] -10.8% | [2] 2.25% | [3] 10.8% | [4] -28.6% | [5] 16.3% | [6] 7.15%

O=C(O)c1ccccc1SSc1ccccc1C(=O)O
inactive: [1] 10.2% and -7.05% | [2] 16.4% and -6.5% | [3] -6.6% and 3.3% | [4] 4% and -26.9% | [5] 9% and -0.65% | [6] 7.85% and 9.6%

CC12CCC(CC1(Cl)Cl)C2 (stereo not drawn)
inactive: [1] 9.75% | [2] -5.8% | [3] 21.1% | [4] 14.3% | [5] 4.7% | [6] 26.9%

Cc1ccc(NCC(=O)N2CC(=O)Nc3ccccc32)c(C)c1
inactive: [1] -26.2% | [2] -39.1% | [3] -43.8% | [4] -3.4% | [5] -27.7% | [6] -31.3%

Cn1c(O)c(N=NC(=O)Cc2c[nH]c3ccccc23)c2ccccc21
inactive: [1] -6.95% | [2] -3.75% | [3] 4.8% | [4] -7.05% | [5] -2.2% | [6] -19.1%

CN(C)c1nc(N(C)C)nc(N(C)CN(C)c2ccc(Cl)cc2)n1
inactive: [1] -11.3% | [2] -23.3% | [3] -26.8% | [4] -11.3% | [5] -49% | [6] -16.4%

CCCC(=O)NC(Nc1ccc(S(=O)(=O)Nc2cc(C)on2)cc1)(C(=O)OCC)C(F)(F)F (stereo not drawn)
inactive: [1] 32.8% | [2] -18.9% | [3] 4.75% | [4] 18.1% | [5] -14.4% | [6] -40.8%

Cc1ccc(/C=C2\CCCC\C2=N\O)cc1
inactive: [1] 5.15% | [2] -7% | [3] 2.3% | [4] -10.2% | [5] -22.6% | [6] 2.15%

O=C(N/N=C/c1ccc(Cl)cc1)c1cccc([N+](=O)[O-])c1
inactive: [1] -1.5% | [2] 7.7% | [3] -3.6% | [4] 4.25% | [5] 8.35% | [6] -5.7%

CCN(CC)c1nc(Cl)nc(Nc2ccc3cc(-c4ccccc4)c(=O)oc3c2)n1
inactive: [1] -9.15% | [2] -24.9% | [3] -8.1% | [4] 8.05% | [5] -12.7% | [6] -7.25%

CN(C)c1nc(S(C)(=O)=O)nc2nc(Cl)[nH]c12
inactive: [1] 6.2% | [2] -13.6% | [3] -0.85% | [4] -7.1% | [5] 3.65% | [6] -9.8%

CC(=O)O[C@H]1[C@@H](OC(C)=O)C(C)(C)/C=C/[C@H](C)C(=O)[C@@]2(OC(C)=O)C[C@@](C)(OC(C)=O)[C@H](OC(C)=O)[C@@H]2[C@H]2OC(=O)CC[C@@]2(OC(=O)c2ccccc2)[C@@H]1OCC(C)C
inactive: [1] 3.85% | [2] -2.15% | [3] -15.8% | [4] 36% | [5] -22.3% | [6] -0.15%

O=C1NC(N2CCOCC2)=N/C1=C\c1cccs1
inactive: [1] -8.45% | [2] 5.05% | [3] 13.2% | [4] 32.3% | [5] 1.05% | [6] -34%

CC(C)c1ccccc1NC(=O)CCC(=O)NN
inactive: [1] -11.1% | [2] -7.95% | [3] -7.95% | [4] 6.1% | [5] -17.8% | [6] -11.7%

CC(C)CCC[C@@H](C)[C@H]1CC[C@H]2[C@@H]3CCC4=CC(=O)NCC[C@]4(C)[C@H]3CC[C@]12C
inactive: [1] 12.8% | [2] -3.25% | [3] 34.6% | [4] 27.2% | [5] -9.35% | [6] 15.9%

Cc1[nH]c(=O)[nH]c(=O)c1CCO
inactive: [1] -8.9% | [2] -2.6% | [3] -4.25% | [4] -29.4% | [5] -28.3% | [6] -13.4%

CC(=O)N(CCC(C)C)CCC(C)C
inactive: [1] 17.9% | [2] 2.3% | [3] 5.5% | [4] 14.3% | [5] -8.05% | [6] -11.2%

C/C(CC(=O)Nc1ccc(Cc2ccc(Br)cc2)cc1)=N/Nc1ccc([N+](=O)[O-])cc1[N+](=O)[O-]
inactive: [1] 25.1% | [2] 12.6% | [3] 31.3% | [4] 16.5% | [5] 4.1% | [6] 24.7%

CC(C)c1ccccc1O
inactive: [1] 34.9% | [2] 30.7% | [3] 9.95% | [4] 8.8% | [5] 0.45% | [6] 22.4%

CCOC(=O)c1c(C)cc(=O)oc1C
inactive: [1] -8.65% and 3.95% | [2] 7.55% and -1.6% | [3] -4.65% and -3.25% | [4] -31.3% and -11.1% | [5] 2.3% and -1.7% | [6] -11.8% and 8.75%

COC(=O)C(=O)C(C(=O)OC)C(=O)C(=O)Nc1ccccc1C(N)=O (stereo not drawn)
inactive: [1] -33.5% | [2] -7.55% | [3] -25.6% | [4] -10.2% | [5] -27.9% | [6] -21.2%

C=C1C(=O)OC2/C=C(\C)C(O)/C=C\C(C)(O)CC(OC(=O)/C(C)=C/C)C12 (stereo not drawn)
inactive: [1] -18% | [2] -37.6% | [3] -3.15% | [4] -2% | [5] -34.8% | [6] -26.8%

O=C1[C@H]2ON(c3ccccc3)C(c3ccccc3)[C@H]2C(=O)N1c1ccc(Cc2ccc(N3C(=O)[C@@H]4ON(c5ccccc5)C(c5ccccc5)[C@@H]4C3=O)cc2)cc1 (stereo partly drawn)
inactive: [1] 3.1% | [2] 3.45% | [3] 12.6% | [4] 21.5% | [5] 26.5% | [6] 11.8%

C/C(=C/CC1=C(O)c2ccccc2C(=O)C1=O)CO
inactive: [1] 23% | [2] 32.9% | [3] 51.7% | [4] 32.8% | [5] 26% | [6] 33.8%

CC1(C)C2CCC3(C2)CS(=O)(=O)N2OC231 (stereo not drawn)
inactive: [1] 6.55% | [2] -35.9% | [3] -31.1% | [4] -20.1% | [5] -26.9% | [6] -9.7%
